SMILES strings stand for the structures. Active and inactive are the calls of the source. How the source made its calls: active means hit-call score of the fitted dose curve at least 0.9, where 1 is the maximum; inactive means score below 0.9.

Read-out in one test: CFLAR gene, CFLAR (gene 8837)
As to the kind of experiment: LTEA_HepaRG_CFLAR: Life Technologies and Expression Analysis (LTEA) Assay for CFLAR gene using HepaRG (AID 2283455). To be noted: mRNA level, 48 h; actives raise or lower the signal. The gist of the method:
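HepaRG cells were plated for 48 h, switched to serum-free induction medium, then exposed in duplicate for 48 h to 8 concentrations (top 100 uM, half-log steps, 0.5% DMSO). CFLAR mRNA was measured by qRT-PCR, normalized to ACTB, GAPDH and POLR2A.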
Regarding `C[Si]1(C)O[Si](C)(C)O[Si](C)(C)O[Si](C)(C)O1`, the call was inactive. In the case of `COCCOCCOC`, the AC50 is 0.253 µM (active).

For the molecule `O=C(O)CCCCC(=O)O`, the molecule was called inactive. As for `Cc1nc(C)nc(N2C[C@@H](C)N(c3ccnc([C@@H](C)O)n3)[C@@H](C)C2)n1`, the result was inactive. Turning to `CCCCCC(=O)O`, the outcome was inactive. The same measure, in the same setting: under `Cc1ccc(C)c(O)c1C` stands “inactive”; under `CC=Cc1ccc(O)c(OC)c1`, “inactive”. For `C=CCc1ccc(O)c(OC)c1`, the molecule was called inactive. The same measure, in the same setting: under `CCCCCCCCCCCCCO` stands “inactive”; under `CC(CO)OC(C)CO` (configuration not stated) (tested in a mixture with another compound), “inactive”.

Read-out in the next test: Forkhead box O1 (FOXO1), FOXO1 (gene 2308)
As to the kind of experiment: LTEA_HepaRG_FOXO1: Life Technologies and Expression Analysis (LTEA) Assay for Forkhead box O1 (FOXO1) using HepaRG (AID 2283456). To be noted: mRNA level, 48 h; actives raise or lower the signal. The gist of the method:
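Differentiated human HepaRG cells in serum-free induction medium were exposed in duplicate for 48 h to eight half-log concentrations (top 100 uM, 0.5% DMSO). FOXO1 mRNA was measured by TaqMan qRT-PCR, normalised to ACTB, GAPDH and POLR2A, and fitted bidirectionally against DMSO.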
Regarding `COc1ccc2c(c1)c(CC(=O)O)c(C)n2C(=O)c1ccc(Cl)cc1`, the outcome was inactive. Regarding `CNCc1cc(F)ccc1Oc1ccc(Cl)c(Cl)c1`, the outcome was inactive. The same measure, in the same setting: the value for `C[Si]1(C)O[Si](C)(C)O[Si](C)(C)O[Si](C)(C)O1` was “inactive”. As to `COCCOCCOC`, the half-maximal activity concentration (AC50) is 2.22 µM (active).

For the molecule `COC(=O)c1ccc(O)cc1`, the molecule was called inactive. Regarding `O=C(O)CCCCC(=O)O`, the result was inactive. The same measure, in the same setting: the value for `Cc1cc(=O)[nH]c(=S)[nH]1` was “inactive”; that for `Cc1nc(-c2ccc3c(c2)CCN(CCC2CCC(NC(=O)/C=C/c4ccc(F)cc4)CC2)CC3)no1` (configuration not stated) was “inactive”; that for `CC1=C(/C=C/C(C)=C/C=C/C(C)=C/CO)C(C)(C)CCC1` was “inactive”. Still for that read-out and setting: the value for `CC(=O)OC/C=C(\C)CCC=C(C)C` was “inactive”. On the same count and under the same terms, the value for `COc1ccc(C)cc1N` was “inactive”.

As to `OC[C@@H](O)[C@@H](O)[C@H](O)[C@H](O)CO`, the molecule was classed as inactive. Same read-out and setting: under `NS(=O)(=O)c1cc2c(cc1Cl)NCNS2(=O)=O` stands “inactive”. The same measure, in the same setting: under `NCCO` stands “inactive”. For the molecule `COc1ccc(S(=O)(=O)N2C(=O)[C@@](c3ccccc3OC)(N3C[C@H](O)C[C@H]3C(=O)N(C)C)c3cc(Cl)ccc32)c(OC)c1`, the AC50 was 35.9 µM (active). With `c1cc(-c2ccncc2)ccn1`, the molecule was called inactive. On the same count and under the same terms, the value for `Cc1nc(C)nc(N2C[C@@H](C)N(c3ccnc([C@@H](C)O)n3)[C@@H](C)C2)n1` was “inactive”. Same read-out and setting: the value for `Cc1cccc([N+](=O)[O-])c1C` was “inactive”. As for `Cc1oc(-c2ccccc2)nc1CCOc1cccc2c1ccn2CCC(=O)O`, the AC50 is 85.6 µM (active). As to `CCOC(=O)CCC(=O)OCC`, the result was inactive.

Take `CN[C@H]1CC[C@@H](c2ccc(Cl)c(Cl)c2)c2ccc(S(N)(=O)=O)cc21`: the call was inactive. For the molecule `NC(=O)Cn1c(=O)cc(CCN2CCN(c3nccc4sccc34)CC2)c2ccc(F)cc21`, the AC50 is 50 µM (active). Turning to `CCCCCC(=O)O`, the result was inactive. With `Cc1ccc(C)c(O)c1C`, the result was inactive.

As for `CC=Cc1ccc(O)c(OC)c1`, the outcome was inactive. Same read-out and setting: the value for `CCCCN(CCCC)CCCC` was “inactive”.

For the molecule `C=CCc1ccc(O)c(OC)c1`, the molecule was classed as inactive. Still for that read-out and setting: the value for `CCCCCCCCCCCCCO` was “inactive”; that for `CC(CO)OC(C)CO` (configuration not stated) (tested in a mixture with another compound) was “inactive”.

Read-out in a further test: not listed separately
The experiment in a line: CEETOX_H295R_TESTO: CeeTox H295R High-throughput Steroidogenesis Assay for Testosterone (TESTO) (AID 2283457).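 On AC50: cells exposed to chemicals for 48 h before medium collection.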 The note with it: actives raise or lower the signal. The method, then: CEETOX_H295R is a cell-based, multiplexed-readout assay that uses H295R, a human adrenal gland cell line, with measurements taken at 48 hours after chemical dosing in a 96-well plate.CEETOX_H295R_TESTO is one of 23 assay component(s) measured or calculated from the CEETOX_H295R assay. It is designed to make measurements of hormone induction, a form of inducible reporter, as detected with […] by HPLC-MS-MS technology.Data from the assay component CEETOX_H295R_TESTO was analyzed into 1 assay endpoint. This assay endpoint, CEETOX_H295R_TESTO, was analyzed with bidirectional fitting relative to DMSO as the negative control and baseline of activity. Using a type of inducible reporter, gain or loss-of-signal activity using HPLC-MS-MS was used to understand synthesis of Testosterone in H295R cell line at 48hr of chemical exposure. To generalize the intended target to other relatable targets, this assay endpoint is annotated to the steroid hormone intended target family, where the subfamily is androgens.
Cell culture and media preparation procedures were conducted in accordance with OECD Test No. 456 guidelines, with minor modifications. H295R cells (ATCC CRL-2128) were expanded for 5 passages and frozen in batches in liquid nitrogen. Prior to the steroidogenesis assay, H295R cells were thawed and passed at least 4 times. The maximum passage was 10. Cells were maintained in a 1:1 mixture of DMEM/F12 supplemented with 5ml/L ITS+ Premix (BD Bioscience) and 12.5 ml/L Nu-Serum (BD Bioscience). After seeding cells into 96-well plates at 50-60% confluency, cells were allowed to adhere overnight. […] Test chemicals were incubated for 48 hours, then the medium was removed and split into 2 vials containing approximately 75uL each, and stored at -80 C prior to hormone analysis. For steroid quantification, media samples were shipped to OpAns, LLC (Durham, NC) on dry ice, and samples were thawed to room temperature prior to liquid-liquid extraction. Steroid hormones were extracted from media samples using methyl tertbutyl ether (MTBE). An extra derivatization with dansyl chloride was included for estrogen (estrone and estradiol) detection only. Steroid hormones were separated by HPLC, eluted using a reverse phase C18 gradient with electrospray positive ionization, followed by quantification by tandem mass spectrometry (MS/MS). Data were acquired on a MassHunter Workstation Acquisition version B03.01 (Agilent Technologies, Inc.) and processed using MassHunter Quantitative Analysis for QQQ. Accuracy was determined for each hormone analyte from 3 standards to determine upper and lower limits of quantification (ULOQ and LLOQ, respectively) using a 7-point standard curve. Precision and accuracy of the extraction and quantification methods were calculated as the percent relative standard deviation (%RSD) of the spiked standards and percent spiked standard recovered, respectively. […] Test medium was removed following chemical exposure, and cell viability was evaluated in the same wells by MTT. MTT procedures were as follows: after removal of test medium, 500 uL of 0.5 mg/ml of 3-[4,5-dimethylthiazol-2-y]2,5-diphenyltetrazoliumbromide solution was added to the cells. Following a 4-hour incubation at 37 C and 5% CO2 to allow formazan-crystal formation, the MTT solution was removed and blue formazan salt crystals were solubilized using 500uL anhydrous isopropanol with shaking for 20 minutes. Absorbance was read at 570 and 650nm using a Packard Fusion microplate reader. Background correction of absorbance units was used to determine percent change relative to controls. […] When a test chemical reduced cell viability to 20% - 70%, the test chemical was diluted 10-fold and re-evaluated, but if cell viability was <20%, then the test chemical was diluted 100-fold and re-evaluated. Test chemical dilutions were made until cell viability was >/=70%. MTT assays were also conducted for duplicates of all concentrations of chemicals tested in concentration-response studies. […]
Turning to `Cc1nc(-c2ccc3c(c2)CCN(CCC2CCC(NC(=O)/C=C/c4ccc(F)cc4)CC2)CC3)no1` (configuration not stated), the half-maximal activity concentration (AC50) was 0.248 µM (active). `COc1ccc(C)cc1N`: the molecule was called inactive. Still for that read-out and setting: the value for `COc1ccc(S(=O)(=O)N2C(=O)[C@@](c3ccccc3OC)(N3C[C@H](O)C[C@H]3C(=O)N(C)C)c3cc(Cl)ccc32)c(OC)c1` was “inactive”.

Usually AC50 stands for the concentration at which the activity in the assay is half-maximal.

Values taken from PubChem BioAssay (EPA / NIEHS).
